Source: PubChem
An excerpt weighted towards active compounds, which were near 3.5% of everything screened.
Smad3 inh = Smad3/FoxH1 peptide binding inhibitors, primary screen, biochemical, TR-FRET. TR-FRET Smad3/Dy647-FoxH1 peptide binding, europium anti-His. inhibition, % at 25 µM. 88,000 compounds, 0.29% hits;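 active = compounds that reduce the energy-transfer binding signal between the protein and its labelled peptide by more than half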;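 note: 0% = Smad3 plus labelled peptide maximal FRET and 100% = peptide-only background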
Target sequence (P84022 whole entry, looked up): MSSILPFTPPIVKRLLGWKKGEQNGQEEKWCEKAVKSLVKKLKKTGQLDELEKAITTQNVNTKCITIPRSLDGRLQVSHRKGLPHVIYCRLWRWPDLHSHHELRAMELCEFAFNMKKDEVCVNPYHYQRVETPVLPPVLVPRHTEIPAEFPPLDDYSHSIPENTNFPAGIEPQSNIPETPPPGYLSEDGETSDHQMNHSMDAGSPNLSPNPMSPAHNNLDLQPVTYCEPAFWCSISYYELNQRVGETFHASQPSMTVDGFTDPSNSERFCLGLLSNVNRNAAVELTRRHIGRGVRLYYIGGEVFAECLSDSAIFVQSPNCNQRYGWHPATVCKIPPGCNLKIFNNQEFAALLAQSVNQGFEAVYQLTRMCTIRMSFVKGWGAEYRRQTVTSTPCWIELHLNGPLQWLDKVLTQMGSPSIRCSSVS
ERa SRC1 inh = ERα–SRC-1 coactivator interaction inhibitors, primary screen, biochemical, TR-FRET, ERα LBD, estradiol-bound. TR-FRET ER-alpha LBD / SRC-1 peptide. Estrogen receptor (Homo sapiens), P03372. inhibition, % at 25.6 µM. 86,000 compounds, 1.7% hits; in the data active = inhibition above about 50%;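 note: 0% = receptor plus peptide control and 100% = peptide only without receptor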
ERa SRC1 pot = enhancers of ERα–SRC-1 coactivator binding, primary screen, biochemical, TR-FRET, ERα LBD, low estradiol | Estrogen receptor (Homo sapiens), P03372 | coactivator binding (% of control), % at 25.6 µM | TR-FRET ERalpha-LBD/SRC-Cy5 coactivator binding, 2 h; 100 = basal binding, no effect | 86,000 compounds, 1.3% hits; in the data active = activity above about 200%;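 note: binding measured in presence of low estradiol as agonist stimulus; 0% = peptide alone without receptor and 100% = receptor with peptide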
ERb coact inh = inhibitors of ERβ-SRC1 coactivator interaction, primary screen, biochemical, TR-FRET, ERβ LBD, SRC-1 peptide; inhibition, % at 25.6 µM; Estrogen receptor beta (Homo sapiens), Q92731; 86,000 compounds, 1.3% hits; TR-FRET ER-beta LBD / SRC1-Cy5 peptide binding; receptor agonist-loaded with 1 µM estradiol;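 active = compounds whose percent inhibition of the receptor-coactivator binding signal exceeds about 50% in the single-dose screen, limit read from the data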;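 note: 0% = receptor plus peptide wells without compound and 100% = peptide-only wells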
MT1-MMP txn act = MT1-MMP promoter reporter activation – cell-based, luciferase luminescence, primary screen; activation factor at 10 µM; 86,000 compounds, 0.16% hits; HT1080 MT1-MMP promoter luciferase reporter, overnight; hits give high values;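 active = activation factor of at least 2 for MT1-MMP transcription at 10 µM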
MMP13 inh = human MMP13 inhibitors, primary screen, biochemical, FRET peptide cleavage; MMP-13 fTHP FRET cleavage, Mca fluorescence; 65,000 compounds, 0.07% hits; AID 570, 2006; Collagenase 3 (Homo sapiens), P45452; inhibition, % at 4 µM;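 active = inhibition above the mean of compound-free control plate wells plus 3 SD, cut at about 14% in these data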;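 note: 0% = DMSO wells and 100% = wells with reference MMP-13 inhibitor after basal subtraction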
Starred values were filed as active, the others as inactive; [ ] = remark or other dose.

How did CCOCCCNC(=O)c1ccc(N(C)S(=O)(=O)c2ccc(OC)cc2)cc1 do in these assays?
Smad3 inh: -1; ERa SRC1 inh: -7; ERa SRC1 pot: 111; ERb coact inh: -5; MT1-MMP txn act: 1.2

Results for CCn1c(=O)cc(OCC(=O)Nc2cccnc2)c2ccccc21 ?
Smad3 inh: 6; ERa SRC1 inh: -26; ERa SRC1 pot: 107; ERb coact inh: -26; MT1-MMP txn act: 1.1; MMP13 inh: 3

How did Cc1nc(-c2ccc(O)c(O)c2)cs1 do in these assays?
Smad3 inh: 18; ERa SRC1 inh: 23; ERa SRC1 pot: 79; ERb coact inh: 59*

What do the screens show for `COC(=O)[C@@]1(Cc2ccccc2)[C@@H]2[C@@H](CC(=O)[C@H]2CC(=O)C(=O)N(C)C)CN1C(=O)c1ccccc1`?
MT1-MMP txn act: 1.2

How did CCOC(=O)CN1CC23C=CC(O2)C(C(=O)Nc2cc(OC)ccc2OC)C3C1=O (centres undefined) do in these assays?
Smad3 inh: 36; ERa SRC1 inh: 72*[fluorescence artefact?]; ERa SRC1 pot: 41; ERb coact inh: 69*; MT1-MMP txn act: 1; MMP13 inh: 14*

What do the screens show for `Nc1ccc(C(=O)OCc2nc3c(ccc4ccccc43)[nH]2)cc1`?
Smad3 inh: 15; ERa SRC1 inh: -15; ERa SRC1 pot: 94; ERb coact inh: -17; MT1-MMP txn act: 2.5*

What do the screens show for `Cc1ccc(-c2cc(-c3cccc(F)c3)n[nH]2)c(O)c1`?
Smad3 inh: 5; ERa SRC1 inh: 0; ERa SRC1 pot: 86; ERb coact inh: 2; MT1-MMP txn act: 1.8; MMP13 inh: -1

What do the screens show for `Cc1ccc(NS(=O)(=O)c2ccc3c(c2)oc(=O)n3C)cc1F`?
Smad3 inh: 11; ERa SRC1 inh: -8; ERa SRC1 pot: 221*; ERb coact inh: -6; MT1-MMP txn act: 1.1; MMP13 inh: 1

What do the screens show for `COc1ccc(N2Cc3cccc(C(=O)O)c3C2=O)cc1`?
Smad3 inh: 8; ERa SRC1 inh: 64*; ERa SRC1 pot: 36; ERb coact inh: 65*; MT1-MMP txn act: 1; MMP13 inh: -11

How did COc1ccc2c(c1)-c1ccccc1S(=O)(=O)N2C(C)=O do in these assays?
Smad3 inh: 1; ERa SRC1 inh: 87*[fluorescence artefact?]; ERa SRC1 pot: 25; ERb coact inh: 63*[fluorescence artefact?]; MT1-MMP txn act: 1.1; MMP13 inh: -14

What do the screens show for `O=C(NCc1nc2ccccc2[nH]1)c1ccc(S(=O)(=O)N2CCOCC2)cc1`?
Smad3 inh: 1; ERa SRC1 inh: 2; ERa SRC1 pot: 110; ERb coact inh: -2; MT1-MMP txn act: 1; MMP13 inh: 3

Results for COC(=O)c1ccccc1N1C(=O)C2C(C1=O)C1C=CC2C12CC2 (centres undefined) ?
MMP13 inh: -1

Results for O=C1C2CCCN2C(c2ccccc2F)N1c1ccc(F)cc1 (centres undefined) ?
Smad3 inh: 4; ERa SRC1 inh: -4; ERa SRC1 pot: 108; ERb coact inh: -2; MT1-MMP txn act: 1.2; MMP13 inh: 1

What do the screens show for `Cc1cc(C)n(-c2nc(C)nc(NCc3ccccc3)n2)n1`?
Smad3 inh: 1; ERa SRC1 inh: -4; ERa SRC1 pot: 166; ERb coact inh: -9

What do the screens show for `COc1ccccc1NC(=O)c1oc2ccccc2c1NC(=O)c1cc(OC)c(OC)c(OC)c1`?
Smad3 inh: 4; ERa SRC1 inh: 10; ERa SRC1 pot: 118; ERb coact inh: 0; MT1-MMP txn act: 1.1; MMP13 inh: 4

What do the screens show for `O=C1c2ccccc2C2NC(=O)C3(CCCCC3)N12` (centres undefined)?
Smad3 inh: 8; ERa SRC1 inh: 0; ERa SRC1 pot: 110; ERb coact inh: 1; MT1-MMP txn act: 1; MMP13 inh: 1

Results for COc1ccc2cc3cc(C(=O)NCc4ccccn4)oc3nc2c1 ?
MT1-MMP txn act: 1.2; MMP13 inh: inactive
